The text below walks through data of PubChem BioAssay (Tox21).

SMILES strings stand for the structures. “And” between values parts separate entries of the source, which are not always exact repeats. Equal values may be shown once. Inconclusive results are not listed. A call without a number means that no potency is given here. The source made the active and inactive calls. Calls come from the whole dose curve; as a rule, active = well fitted cell-killing curve with a large enough effect in the repeat runs; inconclusive = weak or mixed curves, or effect the other way; inactive = flat fitted curve, though single readings scatter.
Potency is the fitted concentration of half-maximal effect.

A short description of the assay: qHTS assay to identify small molecule antagonists of the estrogen receptor alpha (ER-alpha) signaling pathway using the BG1 cell line in the presence of 0.1 nM 17-beta-estradiol - cell viability counter screen (AID 1259241). Note: nearly all actives have a fitted effect of over 40% in size. The settings on record: VM7Luc4E2 (BG1) viability, CellTiter-Fluor protease, 22 h, 0.1 nM estradiol agonist added; series mostly up to 92.4 µM. The source says:
National Center for Advancing Translational Sciences [NCATS]
NIH Chemical Genomics Center [NCGC]
U.S. Environmental Protection Agency [EPA]
National Institutes of Environmental Health Sciences [NIEHS]
National Toxicology Program [NTP]
U.S. Food and Drug Administration [FDA]
Estrogen receptor (ER), a member of the nuclear hormone receptor plays an important role in development, metabolic homeostasis and reproduction. Two subtypes of ER, ER-alpha and ER-beta, have similar expression patterns with some uniqueness in both types. Endocrine disrupting chemicals (EDCs) and their interactions with steroid hormone receptors like ER causes disruption of normal endocrine function. Therefore, it is important to understand the effect of environmental chemicals in ER signaling pathway. For identifying ER antagonists, VM7Luc4E2 cell line was used to screen against Tox21 compound libraries.
VM7Luc4E2 cell line (provided by Denison MS, University of California) endogenously express full-length ER-alpha and is stably transfected with a plasmid containing four estrogen responsive elements (ERE) upstream of a luciferase reporter gene. The current screening for identification of ER-alpha inhibitors against Tox21 compound libraries used lower concentration (0.1 nM) of 17beta-Estradiol as a stimulator. The cytotoxicity of the Tox21 compound libraries against VM7Luc4E2 cell line was tested by measuring live-cell protease activity using CellTiter-Fluor assay in the same wells.
Tox21 Assay Protocol Summary:
VM7Luc4E2 cells were cultured in phenol red free assay medium containing 10% charcoal stripped FBS for 5 days prior to the assay. The cells were dispensed at 4,000 cells/well in 4 uL of assay medium into white wall/solid-bottom 1536-well plates (Corning Life Sciences, Corning, NY) using a Multidrop Combi (ThermoFisher Scientific, Waltham, MA) dispenser. After the assay plates were incubated at 37C and 5% CO2 for 24 hr, 23 nL of compounds dissolved in DMSO, positive controls or DMSO only was transferred to the assay plates by a Pintool station (Kalypsys, San Diego, CA). The transfer of compounds was followed by the addition of 1 uL of 0.1 nM (final concentration) agonist (17beta-Estradiol)/assay medium using a Flying Reagent Dispenser (FRD, Aurora Discovery, San Diego, CA). The plates were incubated at 37C and 5% CO2 for 22 hr. For cytotoxicity assay, 1 uL of CellTiter-Fluor reagent (Promega Corporation, Madison, WI) was added to each well using the FRD and after 30 min incubation at 37C and 5% CO2, The fluorescence intensity was measured using ViewLux plate reader (PerkinElmer, Shelton, CT).
Background: Quantitative high-throughput screening tests each substance at several concentrations.
`CCCC(=O)c1ccccc1`: the Potency entry is “inactive”.
The value for `CCn1c2ccccc2c2cc(N)ccc21` was “inactive”; that for `Cc1cc(C(C)(C)C)c(O)c(C(C)(C)C)c1` was “inactive”; that for `CCn1cc(C(=O)O)c(=O)c2cc(F)c(N3CCNC(C)C3)c(F)c21` (stereo not given) was “inactive”.
For `NNCCc1ccccc1` the value was “inactive”; for `CC(C)(C)c1ccccc1`, “inactive”; for `COc1ccc(Cc2cnc(N)nc2N)cc1OC`, “inactive”.
On to `CC(=O)OCCOCCOCCOC(C)=O`, for which the Potency result is “inactive”.
On to `C=CC(=O)OCCCCCCOC(=O)C=C`, for which the Potency entry was “inactive”.
With `C/C=C/c1ccc(OCC)c(O)c1`, the Potency result was “inactive”.
Turning to `CO[Si](OC)(OC)c1ccccc1`, the Potency result is “inactive”.
With `N[C@@H]1CONC1=O`, the Potency result was “inactive”.
`CC(COc1ccccc1)N(CCCl)Cc1ccccc1` (stereo not given): the Potency result is “inactive”.
In the case of `CC(C)(C)c1cc(C(C)(C)C)c(O)c(C(C)(C)C)c1`, the Potency result is “inactive”.
For `O=C(O)CP(=O)(O)O`, the Potency entry is “inactive”.
For `CC[C@@H](N)CO`, the Potency entry was “inactive”.
For `BrC1CCC(Br)C(Br)CCC(Br)C(Br)CCC1Br` (stereo not given) the value was “inactive”; for `CCCOC(=O)c1cc(O)c(O)c(O)c1`, “inactive”; for `CCC(=O)/C=C/C1C(C)=CCCC1(C)C` (stereo not given), “inactive”.
For `CC1=C(C=O)C(C)(C)CC=C1`, the Potency result was “inactive”.
For `OCC(CO)N[C@H]1C[C@](O)(CO)[C@@H](O)[C@H](O)[C@H]1O` the value was “inactive”; for `CNCCC(Oc1ccc(C(F)(F)F)cc1)c1ccccc1` (stereo not given), “inactive”; for `Nc1ccc2cc3ccccc3cc2c1`, “inactive”.
Take `CCCCOCCOC(=O)c1ccccc1C(=O)OCCOCCCC`: the Potency result is “inactive”.
Turning to `O`, the Potency entry was “inactive”.
On to `CC(=O)CC(=O)Nc1ccc2[nH]c(=O)[nH]c2c1`, for which the Potency result was “inactive”.
On to `c1ccc2cc3c(ccc4ccccc43)cc2c1`, for which the Potency result was “inactive”.
For the molecule `CC(C)CCOCc1ccccc1`, the Potency entry is “inactive”.
As to `Cc1cccc2n[nH]nc12`, the Potency result was “inactive”.
For `Cc1scc2c1N(C(=O)CN1CCN(C)CC1)c1ccccc1NC2=O` the value was “inactive”; for `O=C(O)c1cn(-c2ccc(F)cc2)c2cc(N3CCNCC3)c(F)cc2c1=O`, “inactive”.
Consider `COC(c1ccccc1)(c1ccccc1)[C@H](Oc1nc(C)cc(C)n1)C(=O)O`, for which the Potency entry is “inactive”.
In the case of `O=Cc1ccc(Cl)cc1`, the Potency result was “inactive”.
Turning to `O=C1CC2(CCCC2)CC(=O)N1CCCCN1CCN(c2ncccn2)CC1`, the Potency result is “inactive”.
The value for `CN(C)c1ccc2nc3ccc(=[N+](C)C)cc-3sc2c1` was 26.2 µM (active) and 27.3 µM (active) and 29.8 µM (active); that for `O=c1n(CC2CO2)c(=O)n(CC2CO2)c(=O)n1CC1CO1` (stereo not given) was “inactive”; that for `CC(N)=O` was “inactive”.
The value for `CCC[C@H](N[C@@H](C)C(=O)N1[C@H](C(=O)O)C[C@@H]2CCCC[C@@H]21)C(=O)OCC` was “inactive”; that for `CN1C(=O)c2ccc([N+](=O)[O-])cc2C1=O` was “inactive”.
For `O=S(=O)(O)c1ccc2nc(-c3ccccc3)[nH]c2c1` the value was “inactive”.
